# Structures can show the parent of a compound that is named as a salt. The whole screen tested about 5,800 compounds, of which about 620 (11%) showed activity. The sample holds actives, similar compounds and a random draw of the others, so the mix is not that of the screen. A number with no mark means an inactive call.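 The calls were made as follows: active = score above a cut-off or among the top three wells of a plate; in these data no inactive exceeds 0.85.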
# Test system: primary human hepatic stellate cells (donor 1)
# Assay: scaled lipid accumulation score (0 = DMSO-like, 1 = nortriptyline-like); higher = stronger HSC inactivation (lipid re-accumulation), active = hit call of the paper
# Settings: 48 h
# [1] = library stock concentration: 10 mM
# [2] = library stock concentration: 3.33 mM
# [3] = library stock concentration: 1 mM
# [4] = library stock concentration: 80 uM
# [5] = library stock concentration: 400 uM
# [6] = library stock concentration: 2 mM
smiles,measurement,setting,value
S=C(Nc1ccccc1)Nc1nccs1 [1-Phenyl-3-(2-thiazolyl)-2-thiourea],scaled lipid accumulation score,[1],≤ -0.055
COc1cccc(Nc2c(C(N)=O)cnc3c(C)cc(S(=O)(=O)c4cccc(C(=O)N(C)C)c4)cc23)c1,scaled lipid accumulation score,[2],≤ 0
same,scaled lipid accumulation score,[1],≤ 0
CCCCCC(O)C=CC1C(O)CC(=O)C1CCCCCCC(=O)O [15(R)-Prostaglandin E1],scaled lipid accumulation score,[3],≤ 0
CCCCCC(O)C=CC1C(O)CC(=O)C1CCCCCCC(=O)O (centres undefined) [8-iso Prostaglandin E1],scaled lipid accumulation score,[3],≤ 0
COc1cc(C)c(Sc2cnc(NC(=O)c3ccc(CNC(C)C(C)C)cc3)s2)cc1C(=O)N1CCN(C(C)=O)CC1 (centres undefined) [listing 1 of 2 here],scaled lipid accumulation score,[1],0.891 (active)
COc1cc(C)c(Sc2cnc(NC(=O)c3ccc(CNC(C)C(C)C)cc3)s2)cc1C(=O)N1CCN(C(C)=O)CC1 (centres undefined) [listing 2 of 2 here],scaled lipid accumulation score,[4],0.006
same,scaled lipid accumulation score,[5],≤ 0
same,scaled lipid accumulation score,[6],0.398
COc1cc(C)c(Sc2cnc(NC(=O)c3ccc(CNC(C)C(C)(C)C)cc3)s2)cc1C(=O)N1CCN(C(C)=O)CC1 (centres undefined),scaled lipid accumulation score,[4],≤ -0.009
same,scaled lipid accumulation score,[5],≤ -0.009
same,scaled lipid accumulation score,[6],0.095
same,scaled lipid accumulation score,[1],0.769
CC(C(O)c1ccc(O)cc1)N1CCC(Cc2ccccc2)CC1 (centres undefined) [Ifenprodil Tartrate],scaled lipid accumulation score,[2],≤ 0
same,scaled lipid accumulation score,[1],0.077
CC(C(O)c1ccc(O)cc1)N1CCC(Cc2ccccc2)CC1 (centres undefined) [Ifenprodil],scaled lipid accumulation score,library stock concentration: 6.1 mM,0.223
same,scaled lipid accumulation score,library stock concentration: 9.6 mM,0.096
CC(C(O)c1ccc(O)cc1)N1CCC(Cc2ccccc2)CC1 (centres undefined) [Ifenprodil tartrate],scaled lipid accumulation score,,0.252
CC(C(O)c1ccc(O)cc1)N1CCC(Cc2ccccc2)CC1.CC(C(O)c1ccc(O)cc1)N1CCC(Cc2ccccc2)CC1.O=C(O)C(O)C(O)C(=O)O (centres undefined) [Ifenprodil tartrate],scaled lipid accumulation score,[1],1.11 (active)
CC(C(O)c1ccc(O)cc1)N1CCC(Cc2ccccc2)CC1 (centres undefined) [Ifenprodil hemitartrate],scaled lipid accumulation score,[1],0.45
C[C@@H](CN1CCC(Cc2ccccc2)CC1)[C@@H](O)c1ccc(O)cc1 [Ro 25-6981 maleate],scaled lipid accumulation score,[1],0.284
C[C@@H](CN1CCC(Cc2ccccc2)CC1)[C@@H](O)c1ccc(O)cc1 [Ro 25-6981 hydrochloride],scaled lipid accumulation score,[1],≤ 0
Nc1nc(=S)c2ncn([C@@H]3O[C@H](CO)[C@@H](O)[C@H]3O)c2[nH]1 [Thioguanosine],scaled lipid accumulation score,,0.076
CCCCC[C@H](O)/C=C/[C@@H]1[C@H](CCCCCCC(=O)O)[C@@H](O)C[C@H]1O [8-iso Prostaglandin F1.alpha.],scaled lipid accumulation score,[3],≤ 0
